# From PubChem BioAssay AID652025 (National Center for Advancing Translational Sciences (NCATS), 2013)
# About 240 (0.067%) of roughly 360,000 compounds were called active. Cut-off read from the data, not from the text of the source: active = activation above about 50%; inconclusive = mostly about 30% to 49%; inactive = weaker than that. The full list was thinned out, with actives kept by preference.
# Assay: qHTS of IL-2 Activators; note: 0% is about no effect
# Conditions: IL-2 activation reporter assay, cell-based qHTS; active compounds read high; in transgenic mouse T cells; stimulated with anti-CD3/CD4/CD28 beads
# Excerpt: The adaptive immune response against any infectious agent begins with the activation of an antigen specific T cell. This relatively rare and inert ("naive") T cell undergoes a massive proliferative expansion and differentiation process to generate sufficient number of potent pathogen-specific effector T cells. The effector T cells fight the infection by making cytokines and helping other cells to become fully armed as well. If any naive T cell has antigen receptors (TCRs) that can be activated by self peptides, then a variety of regulatory mechanisms kick in to prevent this cell from performing to its full potential. These processes collectively constitute the phenomenon of immunological tolerance and their failure leads to autoimmunity. One arm of tolerance involves generation of biochemical negative feedback downstream of the TCR (tuning). This is especially relevant to self antigens present in the body over long periods of time (chronic), which form the bulk of our proteome. The negative feedback serves to tune the TCR signaling, such that the ambient antigenic stimulation is nullified intracellularly. Unfortunately, this critical machinery serves as a target for chronic viral, bacterial and parasitic infections (as well as tumors), which can evade a robust immune response, simply by allowing T cells to tune down their signaling to pathogen or malignancy derived antigens. As such, disrupting the tuning in such cases would allow the tolerant T cell to function again and deliver a robust effector response.
# If a therapeutic can restore responsiveness to the tuned down T cell, even for a short time, they could combat the pathogen without any additional immunization. To that end, we have developed a sensitive HTS T cell based assay based on IL-2. This assay will be screened against the Molecular Libraries Small Molecule Repository (MLSMR) to find small molecules that could elicit this response.
# NIH Chemical Genomics Center [NCGC]
# NIH Molecular Libraries Probe Centers Network [MLPCN]
# Assay Submitter (PI): Ron Schwartz, NIAID
# 4 microL (750 cells/well) of unstimulated transgenic mouse T cells (columns 1-3,5-48) are dispensed into Aurora LoBase, black clear-bottom 1536-well assay plates; column 4 receives an identical concentration of transgenic memory T cells as a non-tolerant control. Compounds are then transferred via Kalypsys pin tool equipped with 1536-pin array (10 nL slotted pins, V&P Scientific, San Diego, CA). Following addition of compound and a 60 minute incubation, 1 microL of bead stimulation solution ((0.04 micron Fluospheres (Life technologies, CA) coated with 10ug/ml each anti-CD3 and anti-CD4 (clones 2C11 and GK1.5, BD Biosciences, CA) and mixed with 1ug/ml anti-CD28 (clone PV-1, BD biosciences, CA)). columns 2-48) is added to stimulate the IL-2 response pathway; media is instead added to column 1 as an unstimulated control, while PMA/ionomycin (Sigma Aldrich, MO) is added to column 3 as a control for IL-2 tolerance bypass. The plates are then incubated at 37 degrees C for 18 hours. EGFP and DsRed signal are then detected using an Acumen eX3 Explorer fluorescent plate cytometer. All cells are dispensed in cell media containing EHAA (Quality Biologicals, MD), RPMI (Quality Biologicals, MD), Glutamine (Life Technologies, CA), Penicillin/Streptomycin (Quality Biologicals, MD), 2-ME (Sigma Aldrich, MO) and 10% FBS (Gemini Bioproducts, CA) .
row,SMILES,activation
1,O=c1c(-c2ccc(Cl)cc2)[n+]([O-])c2ccccc2n1OCc1nc2ccccc2[nH]1,-0.455% (inactive)
2,CN(C)S(=O)(=O)c1ccc(N2CCCC2)c(C(=O)NCc2ccccc2)c1,0.204% (inactive)
3,COc1ccccc1N(CC(=O)Nc1ccccc1C(=O)N1CCCC1)S(C)(=O)=O,-1.54% (inactive)
4,Cc1cnc(C(=O)N2CCCC(C(=O)c3ccc(C(F)(F)F)cc3)C2)cn1 (stereo unspecified),0.823% (inactive)
5,CCCNC(=O)C1(C)CCN(Cc2csc(-c3ccc(Cl)cc3)n2)C1 (stereo unspecified),-0.168% (inactive)
6,COc1cccc(C(=O)Nc2c3c(nn2-c2cccc(C)c2C)CS(=O)(=O)C3)c1OC,-0.743% (inactive)
7,CC(=O)c1cccc(NC(=O)C2CCCN(S(=O)(=O)c3cccc4nonc34)C2)c1 (stereo unspecified),2.63% (inactive)
8,CN(c1ccccc1)c1nc(N)c([N+](=O)[O-])c(NCc2ccco2)n1,2.01% (inactive)
9,COC(C[C@@H]1O[C@@H]1C(=O)[C@@H](C)OCc1ccccc1)OC,0.368% (inactive)
10,O=C(NCc1cccnc1)c1cc(C2CCCCN2C(=O)CCc2ccccc2)on1 (stereo unspecified),-0.0033% (inactive)
11,Cc1noc(/C=C/c2ccco2)c1S(=O)(=O)N1CCC(C(=O)Nc2ccc(Cl)cn2)CC1,-0.421% (inactive)
12,Cc1cc(C)n(CCNC(=O)CC2C(=O)NCCN2Cc2ccc(C)o2)n1 (stereo unspecified),-0.111% (inactive)
13,Nc1ccc(N=Nc2ccccc2Cl)c(N)n1,0.821% (inactive)
14,O=C1CCC(Cc2ccccc2)N1 (stereo unspecified),-3.46% (inactive)
15,CCOC(=O)N1CCN(C(=O)c2ccccc2SCC(=O)NCC2CCCCC2)CC1,-1.16% (inactive)
16,COc1ccc(NC(=O)/C(N=Nc2cccc(S(=O)(=O)Nc3ccc(SC(F)F)cc3)c2)=C(\C)O)cc1,0.0635% (inactive)
17,O=C1/C(=C\c2cccnc2)CN(Cc2ccccc2)C/C1=C\c1cccnc1,-0.836% (inactive)
18,CC(C)C[C@@H](N)c1nnc(SCC(=O)c2ccc(Cl)cc2)o1,0.422% (inactive)
19,O=C(CCN1C(=O)c2ccccc2C1=O)NNC(=O)c1ccc(Cl)cc1Cl,0.499% (inactive)

row,SMILES,activation
1,Cc1ccc(OCCNC(=O)CN2C(=O)NC3(CCCC3)C2=O)cc1,-0.135% (inactive)
2,CCOCCCN(C)C1CCN(C(=O)c2oc3ccccc3c2NC(=O)Cc2cccc([N+](=O)[O-])c2)CC1,-1.43% (inactive)
3,CN1CCC(CN)(N2CCN(c3ccccc3)CC2)CC1,0.289% (inactive)
4,Cc1ccc(C(CC(=O)O)NC(=O)c2ccc(S(=O)(=O)N3CCCC3)cc2)cc1 (stereo unspecified),0.29% (inactive)
5,Cc1cccc2[nH]c(CN(C)C(=O)C3CCC(=O)N(CCc4ccccc4)C3)nc12 (stereo unspecified),-4.62% (inactive)
6,Cc1cc2cc3c(N)[nH]nc3nc2cc1C,-0.975% (inactive)
7,CC1=NN(C(C)C)C(=O)C1,-0.959% (inactive)
8,COc1ccc(N2CCN(C(=O)CCSCc3ccccc3F)CC2)cc1,1.14% (inactive)
9,Cc1cccc(N=Nc2c(O)[nH]c3ccc(F)cc23)c1,137% (active)
10,CCC[C@H]1CCCC/C=C\CCCC(=O)OCCN1C(=O)OC(C)(C)C,-3.09% (inactive)
11,CCCn1c(=O)c2[nH]c(C3CCCC3)nc2n(CCC)c1=O,-0.643% (inactive)
12,O=C(O)CCCCOn1ccnc1,1.09% (inactive)
13,Cc1cccc(NC(=O)CSc2nc3c(c(=O)[nH]2)CCC3)c1C,-0.45% (inactive)
14,COc1ccc(-c2ccc3[nH]c4c(c3c2)CCN2C[C@H]3[C@H](C)ON(C)[C@H]3C[C@@H]42)cc1,-3.69% (inactive)
15,CCN(CC(=O)NCCCN1CCOCC1)S(=O)(=O)c1cc(Cl)ccc1Cl,-0.326% (inactive)
16,CCC(=O)c1ccc(OCC(O)Cn2nc(C)c(C(C)=O)c2C)cc1 (stereo unspecified),-0.63% (inactive)
17,CC1CC(NC(=S)N(C)C)CC(C)(C)C1 (stereo unspecified),-1.93% (inactive)
18,O=C(NNC(=S)NC1CC2CCC1C2)c1ccc(Cl)cc1 (stereo unspecified),-0.932% (inactive)
19,CCOc1ccccc1NC(=O)C12CC3CC(C1)CC(c1ccc(C)cc1)(C3)C2,-4.57% (inactive)

row,SMILES,activation
1,COc1ccc(N2CCN(CCNC(=O)CCN3C(=O)COc4ccccc43)CC2)cc1,-1.26% (inactive)
2,Cc1cccc(C(=O)O)c1[N+](=O)[O-],-0.181% (inactive)
3,O=C(O)C1CCCCC1C(=O)Nc1ccc(Cl)cc1 (stereo unspecified),-0.998% (inactive)
4,NC(=O)COc1ccc(C23CC4CC(CC(C4)C2)C3)cc1,-3.06% (inactive)
5,CC(=O)N(Cc1cccs1)C1CCOC(C)(C)C1 (stereo unspecified),-0.456% (inactive)
6,Cc1ccccc1-n1nnc2c(=O)oc3ccccc3c21,-0.569% (inactive)
7,CC(C)(C)NC(=O)CN1CCC(NC(=O)C23CC4CC(CC(C4)C2)C3)CC1,-0.682% (inactive)
8,CN1CCC(N(C)S(=O)(=O)c2ccc(NC(=O)c3cccc(C#N)c3)cc2)CC1,0.319% (inactive)
9,Cn1cccc1C1(C(F)(F)F)NCCNC1=O (stereo unspecified),-1.5% (inactive)
10,CCCCN=C1C([N+](=O)[O-])=CC=C2C1=NC1(CCCCC1)N2O,-0.493% (inactive)
11,CON(C)S(=O)(=O)c1ccc2c(c1)NC(=O)C1CCCN21 (stereo unspecified),-2.38% (inactive)
12,Cc1ccccc1OC(=O)Cn1c(C(F)(F)F)nc2ccccc21,0.516% (inactive)
13,CCCN(CC1CC1)C(=O)COC(=O)c1ccc(C)cc1O,-0.72% (inactive)
14,C/C(=N\NC(=O)c1ccc(CSc2nc(C)cc(C)n2)cc1)C1CCCCC1,-0.149% (inactive)
15,O=C(CSc1ccsc1[N+](=O)[O-])N1CCCCC1,-0.638% (inactive)
16,Cc1c(C(=O)OCC(=O)N2CCCC2=O)oc2ccccc12,-1.29% (inactive)
17,O=S1(=O)C=C(SCCN2CCCC2)c2ccccc21,5.28% (inactive)
18,CC1CN(C(=S)Nc2cccc(F)c2)CC(C)O1 (stereo unspecified),0.508% (inactive)
